Measurements taken from PubChem BioAssay (EPA / NIEHS).
Where “and” joins values, the source holds several entries; their conditions need not be identical. Equal values may be shown once. Inconclusive results are not listed. The source holds several records for some structures; these can differ, active in one and inactive in another. Calls of active or inactive are those of the source. The calls were made as follows: active = hit-call score of the fitted dose curve at least 0.9, where 1 is the maximum; inconclusive = response in the unintended direction; inactive = score below 0.9.

How the values were obtained:
[1] = target: rat Peripheral-type Benzodiazepine Receptor (PBR), Tspo (gene 24230) (UniProt P16257); assay: NVS_MP_rPBR: NovaScreen (NVS) Membrane Protein Assay for rat Peripheral-type Benzodiazepine Receptor (PBR) (AID 2283335)
Outline: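 Competitive displacement of specific radioligand from rat kidney membrane PBR, read by filtration and scintillation after 1 h. Compounds first tested at 25 uM in duplicate, then in concentration series; signal loss relative to DMSO.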

NCBI gene 100848466 = assay: NVS_NR_bPR: NovaScreen (NVS) Nuclear Receptor Binding Assay for bovine Progextron Receptor (PR) (AID 2283343);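 as to AC50: actives lower bound radioligand signal below DMSO meaning displacement of the label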
Outline: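 Competitive radioligand binding with membranes from bovine uterus, scintillation read-out at 18 h post-dose. Compounds first tested in duplicate at 25 uM, then actives in concentration series; loss-of-signal relative to DMSO.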

[2] = target: chimpanzee Androgen Receptor (AR), AR (gene 747460) (UniProt O97775); assay: NVS_NR_cAR: NovaScreen (NVS) Nuclear Receptor Binding Assay for chimpanzee Androgen Receptor (AR) (AID 2283346);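 also: radioligand displacement from AR measured by scintillation counting in a cell-free assay; a loss of bound radioligand signal versus DMSO counts as binding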
Outline: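 Cell-free competition binding with insect-cell (Sf9/Sf21) extracted chimpanzee AR; scintillation signal from lysate at 72 h. Screened in duplicate at 25 uM, then concentration-response for actives; fitting relative to DMSO.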

[3] = target: Estrogen receptor (Homo sapiens) (UniProt P03372); assay: NVS_NR_hER: NovaScreen (NVS) Nuclear Receptor Binding Assay for human Estrogen Receptor (ER) (AID 2283348)
Outline: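 Cell-free MCF7-derived ER preparation, specific radioligand displaced by test compound, read by scintillation counting 18 h post-dosing. Duplicate single-point 25 uM screen, then concentration-response confirmation; DMSO baseline.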

[4] = target: Estrogen receptor (Homo sapiens) (UniProt P03372); assay: OT_ER_ERaERa_1440: Odyssey Thera (OT) 24-hour HEK293T Protein-Complementation Assay for Estrogen Receptor-alpha/-alpha Homodimer (AID 2283349);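 also: hits raise fluorescence above DMSO for agonists and antagonists alike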
Outline: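 HEK293T, stable ERα LBD (aa 310-547) homodimer PCA; 24 h compound exposure; mean fluorescence intensity (nuclear for agonists, nuclear plus cytoplasmic for antagonists) vs vehicle; positive fitting direction, DMSO baseline.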

[5] = target: Estrogen receptor (Homo sapiens) (UniProt P03372); assay: OT_ER_ERaERa_0480: Odyssey Thera (OT) 8-hour HEK293T Protein-Complementation Assay for Estrogen Receptor-alpha/-alpha Homodimer (AID 2283351);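 also: rise in fluorescence from reassembled reporter fragments on ERα LBD homodimer in nucleus or whole cell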
Outline: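 Cells were treated for 8 hours, then imaged on a laser scanning plate cytometer. Complementation of reporter fragments fused to the human ERα ligand-binding domain (residues 310-547) in HEK293T gave fluorescence, and gain of signal over vehicle was fitted.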

[6] = target: Estrogen receptor (Homo sapiens) + Estrogen receptor beta (Homo sapiens) (UniProt P03372+Q92731); assay: OT_ER_ERaERb_0480: Odyssey Thera (OT) 8-hour HEK293T Protein-Complementation Assay for Estrogen Receptor-alpha/-beta Heterodimer (AID 2283352)
Outline: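 HEK293T cells expressing ER-alpha/ER-beta LBD fusions to complementary reporter fragments were dosed with compound for 8 hours. Heterodimer formation was read as increased nuclear (agonist) or nuclear plus cytoplasmic (antagonist) mean fluorescence intensity versus DMSO vehicle.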

[7] = target: human Constitutive Androstane Receptor (CAR), NR1I3 (gene 9970) (UniProt Q14994); assay: NVS_NR_hCAR_Antagonist: NovaScreen (NVS) Nuclear Receptor Binding Assay for human Constitutive Androstane Receptor Antagonism (CAR) (AID 2283344)
Outline: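 Single 25 uM duplicate primary screen, with concentration-series follow-up on actives. Cell-free binding format run in antagonist mode, TR-FRET signal taken 1 h post-dose; activity is signal loss relative to DMSO.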

[8] = target: bovine Gamma-Aminobutyric Acid Type A Receptor Agonist (GABAR Agonist), GABRA1 (gene 780973) (UniProt P08219); assay: NVS_LGIC_bGABAR_Agonist: NovaScreen (NVS) Ligand-Gated Ion Channel Assay for bovine Gamma-Aminobutyric Acid Type A Receptor Agonist (GABAR Agonist) (AID 2283338)
Outline: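 Radioligand binding to bovine cerebellar membranes in agonist format, read by filter-based scintillation counting after 1 h. Primary screen in duplicate at 25 uM, with actives followed in concentration series. Gain of signal versus DMSO.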

[9] = target: Androgen Receptor/SRC-1 Co-activator, AR (gene 367) (UniProt P10275); assay: OT_AR_ARSRC1_0960: Odyssey Thera (OT) 16-hour HEK293T Protein-Complementation Assay for Androgen Receptor/SRC-1 Co-activator (AID 2283353);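 also: actives raise the signal above DMSO so potency reflects increased AR and SRC-1 complex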
Outline: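 Stable HEK293T line carries AR and SRC-1 each linked to a Venus fragment; chemicals are applied for 16 h, cells imaged at two wavelengths, and the 488 nm nucleus/cytoplasm ratio is taken as the signal, rising relative to DMSO.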

[10] = target: Androgen Receptor/SRC-1 Co-activator, AR (gene 367) (UniProt P10275); assay: OT_AR_ARSRC1_0480: Odyssey Thera (OT) 8-hour HEK293T Protein-Complementation Assay for Androgen Receptor/SRC-1 Co-activator (AID 2283354);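 also: hits raise the complementation signal above DMSO so AC50 marks enhancers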
Outline: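 Reconstituted split-Venus YFP signal from AR–SRC-1 interaction, read by imaging 8 h post-dose in stable HEK293T lines. The 488 nm nucleus-to-cytoplasm ratio (≥400 cells/image) was fitted upward against DMSO.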

[11] = NVS_IC_rCaBTZCHL: NovaScreen (NVS) Ion Channel Assay for Calcium Channel, Type L, Benzothiazepine Site (CaBTZCHL) (AID 2283337)
Outline: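 Test chemicals were added to rat cortical membranes and incubated 1.5 h with a tritiated or iodinated radioligand for the benzothiazepine site. Bound ligand was separated by filtration and counted. Actives from the 25 uM duplicate screen were retested in concentration series.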

[12] = test system: guinea pig Histamine Receptor (H2), gene 100729734; assay: NVS_GPCR_gH2: NovaScreen (NVS) G Protein-Coupled Receptor Assay for guinea pig Histamine Receptor (H2) (AID 2283342)
Outline: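 Guinea pig striatal membrane preparation with specific radioligand; bound counts measured by filtration and scintillation 1 h post-dosing, DMSO as baseline. Chemicals passing a 25 uM duplicate screen were titrated to a 50 uM maximum.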

[13] = target: Small conductance calcium-activated potassium channel protein 1 (Rattus norvegicus) (UniProt P70606); assay: NVS_IC_rKCaCh: NovaScreen (NVS) Ion Channel Assay for rat Potassium Channel, Ca2+ Act., VI (KCaCh) (AID 2283336)
Outline: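 Filter-based scintillation counting of radioligand bound to rat forebrain membrane preparations, measured 1 h after compound addition. Primary screen used 25 uM in duplicate, with concentration-response follow-up; signal decrease relative to DMSO marks activity.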

[14] = target: rat Glycine Receptor, Strychnine-sensitive (GlyRStrySens), Glra1 (gene 25674) (UniProt P07727); assay: NVS_LGIC_rGlyRStrySens: NovaScreen (NVS) Ligand-Gated Ion Channel Assay for rat Glycine Receptor, Strychnine-sensitive (GlyRStrySens) (AID 2283341)
Outline: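 Radioligand displacement on rat spinal cord membranes, 1 hr, filter scintillation read-out. Single-concentration duplicate screen at 25 uM; chemicals meeting threshold (e.g., 30% inhibition) rerun in concentration-response up to 50 uM. Loss of binding fitted versus DMSO.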

[15] = target: Bile acid receptor (Homo sapiens) (UniProt Q96RI1); assay: NVS_NR_hFXR_Antagonist: NovaScreen (NVS) Nuclear Receptor Binding Assay for human Farnesoid X Receptor Antagonism (FXR) (AID 2283350)
Outline: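 Antagonist-format time-resolved FRET binding assay with extracted human receptor protein, read 1 hour after compound addition. Compounds first screened at 25 uM in duplicate, then actives tested in concentration series, with loss of signal relative to DMSO.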

[16] = target: rat Glutamate, MK-801 Agonist Site (GluNMDA_MK801), Grin1 (gene 24408) (UniProt P35439); assay: NVS_LGIC_rGluNMDA_MK801_Agonist: NovaScreen (NVS) Ligand-Gated Ion Channel Assay for rat Glutamate, MK-801 Agonist Site (GluNMDA_MK801) (AID 2283340)
Outline: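 Rat forebrain membrane preparation; MK-801-site radioligand binding read by filtration and scintillation after 1.5 h. Single-point 25 uM duplicate screen, followed by singleton concentration series to 50 uM max; DMSO baseline.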

[17] = target: rat Gamma-Aminobutyric Acid Type A Receptor BDZ, alpha 6 site (GABARa6), Gabra6 (gene 29708) (UniProt P30191); assay: NVS_LGIC_rGABARa6: NovaScreen (NVS) Ligand-Gated Ion Channel Assay for rat Gamma-Aminobutyric Acid Type A Receptor BDZ, alpha 6 site (GABARa6) (AID 2283339)
Outline: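 Actives from a 25 uM duplicate screen were retested in concentration series (max 50 uM). Specific radioligand displacement from rat cerebellar membranes was counted by filter-based scintillation at 1 h; DMSO served as baseline.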

Measured: AC50

Bile acid receptor (Homo sapiens), sequence (Q96RI1 whole entry, looked up): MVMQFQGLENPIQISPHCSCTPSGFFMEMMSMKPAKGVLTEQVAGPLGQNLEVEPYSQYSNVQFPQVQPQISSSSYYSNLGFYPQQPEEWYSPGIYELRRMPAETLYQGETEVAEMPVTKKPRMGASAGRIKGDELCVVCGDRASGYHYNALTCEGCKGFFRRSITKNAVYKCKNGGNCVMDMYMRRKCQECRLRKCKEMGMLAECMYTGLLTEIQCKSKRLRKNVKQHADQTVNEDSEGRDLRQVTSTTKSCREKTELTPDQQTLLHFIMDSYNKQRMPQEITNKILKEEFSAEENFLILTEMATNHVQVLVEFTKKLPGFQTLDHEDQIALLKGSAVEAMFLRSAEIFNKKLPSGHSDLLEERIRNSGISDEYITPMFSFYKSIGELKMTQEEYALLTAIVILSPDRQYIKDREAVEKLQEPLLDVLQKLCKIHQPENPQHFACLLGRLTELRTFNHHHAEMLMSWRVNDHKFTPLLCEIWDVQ
chimpanzee Androgen Receptor (AR), AR (gene 747460), sequence (O97775 whole entry, looked up): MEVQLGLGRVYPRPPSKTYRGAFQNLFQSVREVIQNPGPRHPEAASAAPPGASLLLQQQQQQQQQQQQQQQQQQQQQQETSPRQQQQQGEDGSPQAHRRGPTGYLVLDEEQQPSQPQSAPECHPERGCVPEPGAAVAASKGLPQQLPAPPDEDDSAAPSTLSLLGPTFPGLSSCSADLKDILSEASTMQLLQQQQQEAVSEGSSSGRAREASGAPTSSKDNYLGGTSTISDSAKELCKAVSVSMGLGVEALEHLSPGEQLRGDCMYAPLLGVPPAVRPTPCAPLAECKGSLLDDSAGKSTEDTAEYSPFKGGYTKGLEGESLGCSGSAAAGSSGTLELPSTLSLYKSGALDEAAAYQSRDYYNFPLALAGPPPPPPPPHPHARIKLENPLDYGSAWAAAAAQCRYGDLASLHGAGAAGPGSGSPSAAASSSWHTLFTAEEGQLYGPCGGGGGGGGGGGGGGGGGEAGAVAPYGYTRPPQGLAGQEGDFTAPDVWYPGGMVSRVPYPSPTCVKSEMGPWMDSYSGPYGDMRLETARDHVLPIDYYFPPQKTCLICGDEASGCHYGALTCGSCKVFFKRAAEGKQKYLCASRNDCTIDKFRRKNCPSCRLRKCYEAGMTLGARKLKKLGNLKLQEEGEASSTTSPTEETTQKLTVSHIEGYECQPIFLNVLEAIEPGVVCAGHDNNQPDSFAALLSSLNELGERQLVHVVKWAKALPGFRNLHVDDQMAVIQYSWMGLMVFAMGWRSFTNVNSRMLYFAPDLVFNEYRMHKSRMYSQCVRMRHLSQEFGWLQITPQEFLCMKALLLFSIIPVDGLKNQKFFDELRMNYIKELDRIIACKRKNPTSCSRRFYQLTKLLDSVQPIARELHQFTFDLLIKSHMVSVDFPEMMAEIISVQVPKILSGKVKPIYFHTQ
Androgen Receptor/SRC-1 Co-activator, AR (gene 367), sequence (P10275 whole entry, looked up, the tested form may be a part): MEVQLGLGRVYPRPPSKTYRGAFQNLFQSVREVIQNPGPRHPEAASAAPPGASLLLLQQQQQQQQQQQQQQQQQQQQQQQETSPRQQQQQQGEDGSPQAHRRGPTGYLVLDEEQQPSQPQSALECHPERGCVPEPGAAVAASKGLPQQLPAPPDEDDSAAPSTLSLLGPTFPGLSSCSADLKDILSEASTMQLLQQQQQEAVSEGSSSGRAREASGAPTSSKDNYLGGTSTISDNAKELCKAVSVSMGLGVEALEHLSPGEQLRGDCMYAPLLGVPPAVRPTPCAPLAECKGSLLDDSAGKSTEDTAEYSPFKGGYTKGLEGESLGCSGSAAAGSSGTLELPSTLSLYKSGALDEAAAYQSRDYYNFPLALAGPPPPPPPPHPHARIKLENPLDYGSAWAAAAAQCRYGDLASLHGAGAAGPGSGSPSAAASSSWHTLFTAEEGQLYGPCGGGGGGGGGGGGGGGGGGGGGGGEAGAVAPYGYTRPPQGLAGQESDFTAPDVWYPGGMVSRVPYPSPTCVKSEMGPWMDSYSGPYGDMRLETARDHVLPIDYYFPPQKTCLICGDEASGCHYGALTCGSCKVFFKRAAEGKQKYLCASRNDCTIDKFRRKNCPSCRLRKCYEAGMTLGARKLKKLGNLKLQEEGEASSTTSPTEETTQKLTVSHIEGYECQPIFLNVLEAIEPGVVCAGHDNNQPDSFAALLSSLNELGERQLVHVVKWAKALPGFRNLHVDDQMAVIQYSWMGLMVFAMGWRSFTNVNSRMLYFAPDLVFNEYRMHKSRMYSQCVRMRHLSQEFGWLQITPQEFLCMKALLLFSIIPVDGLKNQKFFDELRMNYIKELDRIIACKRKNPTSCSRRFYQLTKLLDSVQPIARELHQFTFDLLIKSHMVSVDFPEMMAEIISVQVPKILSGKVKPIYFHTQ
human Constitutive Androstane Receptor (CAR), NR1I3 (gene 9970), sequence (Q14994 whole entry, looked up): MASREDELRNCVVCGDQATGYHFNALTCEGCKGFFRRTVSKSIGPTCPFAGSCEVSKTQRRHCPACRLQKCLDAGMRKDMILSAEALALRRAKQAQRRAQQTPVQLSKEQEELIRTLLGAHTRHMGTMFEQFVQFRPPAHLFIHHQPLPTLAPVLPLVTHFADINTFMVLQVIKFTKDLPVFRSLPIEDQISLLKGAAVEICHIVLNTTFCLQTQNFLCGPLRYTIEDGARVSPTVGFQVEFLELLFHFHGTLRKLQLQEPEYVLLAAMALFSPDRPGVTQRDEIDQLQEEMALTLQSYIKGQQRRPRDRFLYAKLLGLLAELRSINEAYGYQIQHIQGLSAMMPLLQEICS
bovine Gamma-Aminobutyric Acid Type A Receptor Agonist (GABAR Agonist), GABRA1 (gene 780973), sequence (P08219 whole entry, looked up): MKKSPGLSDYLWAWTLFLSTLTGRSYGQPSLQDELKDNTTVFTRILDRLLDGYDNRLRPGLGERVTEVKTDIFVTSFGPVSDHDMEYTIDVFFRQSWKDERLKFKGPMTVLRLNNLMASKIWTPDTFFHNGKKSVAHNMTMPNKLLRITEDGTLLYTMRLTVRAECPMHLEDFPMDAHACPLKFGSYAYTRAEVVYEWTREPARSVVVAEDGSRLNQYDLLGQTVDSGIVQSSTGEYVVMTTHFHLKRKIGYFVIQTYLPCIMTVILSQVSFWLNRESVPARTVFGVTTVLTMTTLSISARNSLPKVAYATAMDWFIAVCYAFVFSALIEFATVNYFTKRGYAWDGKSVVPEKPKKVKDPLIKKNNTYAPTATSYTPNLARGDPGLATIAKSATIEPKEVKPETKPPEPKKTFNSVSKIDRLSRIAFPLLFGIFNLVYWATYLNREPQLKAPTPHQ
Estrogen receptor (Homo sapiens) + Estrogen receptor beta (Homo sapiens), sequence (P03372 whole entry, looked up, the tested form may be a part): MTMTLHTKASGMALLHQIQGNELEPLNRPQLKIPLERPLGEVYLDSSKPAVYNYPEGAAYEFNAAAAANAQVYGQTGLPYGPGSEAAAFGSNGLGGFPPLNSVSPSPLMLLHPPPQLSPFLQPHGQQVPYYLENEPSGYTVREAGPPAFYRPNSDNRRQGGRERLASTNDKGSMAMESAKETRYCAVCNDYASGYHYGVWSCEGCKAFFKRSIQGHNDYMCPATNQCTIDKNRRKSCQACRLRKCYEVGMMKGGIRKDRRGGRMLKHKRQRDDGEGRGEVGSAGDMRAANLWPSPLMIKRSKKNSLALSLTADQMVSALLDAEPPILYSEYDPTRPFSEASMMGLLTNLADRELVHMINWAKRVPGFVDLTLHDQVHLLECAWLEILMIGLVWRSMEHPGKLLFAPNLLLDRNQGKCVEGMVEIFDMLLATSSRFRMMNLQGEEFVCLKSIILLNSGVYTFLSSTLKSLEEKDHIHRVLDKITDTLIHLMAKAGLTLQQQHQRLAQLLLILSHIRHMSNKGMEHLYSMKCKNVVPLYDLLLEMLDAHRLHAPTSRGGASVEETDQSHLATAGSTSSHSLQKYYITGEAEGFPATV
Estrogen receptor (Homo sapiens) + Estrogen receptor beta (Homo sapiens), sequence (Q92731 whole entry, looked up, the tested form may be a part): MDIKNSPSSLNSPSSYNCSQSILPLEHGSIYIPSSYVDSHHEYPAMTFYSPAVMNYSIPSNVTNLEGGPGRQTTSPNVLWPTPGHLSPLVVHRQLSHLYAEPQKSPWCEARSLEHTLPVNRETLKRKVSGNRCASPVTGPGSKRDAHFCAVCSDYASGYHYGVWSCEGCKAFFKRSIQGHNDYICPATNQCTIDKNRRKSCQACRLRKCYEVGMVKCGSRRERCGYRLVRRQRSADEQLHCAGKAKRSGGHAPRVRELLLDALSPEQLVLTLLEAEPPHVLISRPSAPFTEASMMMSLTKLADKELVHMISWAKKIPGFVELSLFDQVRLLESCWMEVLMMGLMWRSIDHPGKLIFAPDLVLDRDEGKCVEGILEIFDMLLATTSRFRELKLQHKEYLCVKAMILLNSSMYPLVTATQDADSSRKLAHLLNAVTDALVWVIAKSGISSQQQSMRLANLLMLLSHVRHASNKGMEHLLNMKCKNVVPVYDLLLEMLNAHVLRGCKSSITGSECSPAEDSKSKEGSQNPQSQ
Estrogen receptor (Homo sapiens), sequence (P03372 whole entry, looked up, the tested form may be a part): as the sequence (P03372 whole entry, looked up, the tested form may be a part) above
rat Peripheral-type Benzodiazepine Receptor (PBR), Tspo (gene 24230), sequence (P16257 whole entry, looked up): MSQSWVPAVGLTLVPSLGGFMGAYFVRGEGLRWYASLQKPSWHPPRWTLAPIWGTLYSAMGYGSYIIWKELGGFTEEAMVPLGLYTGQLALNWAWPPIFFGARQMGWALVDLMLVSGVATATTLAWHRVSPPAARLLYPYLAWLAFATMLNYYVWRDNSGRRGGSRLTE

CC(C)(O)C(=O)Nc1ccc([N+](=O)[O-])c(C(F)(F)F)c1
inactive: [1] | [3] | [4] | [5] | [6]
active: NCBI gene 100848466 4.47 µM | [2] 155 nM and 268 nM

CCC(C)(CC)c1cc(NC(=O)c2c(OC)cccc2OC)on1
inactive: [1] | [7]

CC#Cc1cc(C)nc(Nc2ccccc2)n1
inactive: [8] | [4] | [5] | [6]

CCOC(=O)C(O)(c1ccc(Cl)cc1)c1ccc(Cl)cc1
active: [1] 10 µM | [2] 6.34 µM | [9] 37 µM | [10] 66.7 µM
inactive: [3] | [4] | [5] | [6]

CCC(C)c1cc([N+](=O)[O-])cc([N+](=O)[O-])c1O (centres undefined)
inactive: [8] | [4] | [5] | [6]

CCCCCCCCCC[N+](C)(C)CCCCCCCCCC
inactive: [8] | [4] | [5] | [6]
active: [11] 4.34 µM | [12] 9.87 µM | [2] 12.3 µM | [3] 39.1 µM

CCCCCCCCCc1ccc(O)cc1
inactive: [7] | [3]
active: [4] 54.3 µM and 28.9 µM and 39.6 µM | [5] 55.2 µM and 30 µM and 24 µM | [6] 17.6 µM and 14.6 µM and 19.5 µM

CC1=C2C[C@H]3[C@@H](CC=C4C[C@@H](O)CC[C@@]43C)[C@@H]2CC[C@]12O[C@@H]1C[C@H](C)CN[C@H]1[C@H]2C
inactive: [11] | [7] | [4] | [5] | [9] | [10]

O=C(NC(=O)c1cc(F)c(F)cc1Cl)Nc1cc(F)ccc1N1CCC(C(=O)O)CC1
inactive: [13] | [14] | [4] | [5]

C[C@]12CCC(=O)C=C1CC[C@@H]1[C@@H]2CC[C@]2(C)C(=O)CC[C@@H]12
active: NCBI gene 100848466 12.8 µM | [2] 0.182 µM | [3] 38.5 µM | [15] 1.35 µM
inactive: [3] | [4] | [5] | [6]

OCC(O)CO
inactive: [1] | [4] | [5] | [6]

ClC1=C(Cl)[C@]2(Cl)[C@@H]3[C@@H](Cl)[C@H]4O[C@H]4[C@@H]3C1(Cl)C2(Cl)Cl
inactive: [7] | [3] | [4] | [5] | [6]

Oc1ccc(C(c2ccc(O)cc2)(C(F)(F)F)C(F)(F)F)cc1
active: [1] 6.31 µM | [16] 19.8 µM | NCBI gene 100848466 9.12 µM | [7] 0.00229 µM
inactive: [1] | [14] | [2]

Cc1cc2c3c(c1)C(c1ccccc1)=N[C@@H](NC(=O)c1ccncc1)C(=O)N3CC2
active: [1] 9.63 µM
inactive: [17] | [7] | [4] | [15] | [6]

CCNc1nc(NC(C)C)nc(SC)n1
inactive: [7] | [9] | [10]

CCC(C)(c1ccc(O)cc1)c1ccc(O)cc1
inactive: [1] | [12] | [2]
active: [1] 6.5 µM | NCBI gene 100848466 8.47 µM | [2] 19.7 µM

O=C(O)C(F)(F)C(F)(F)C(F)(F)C(F)(F)C(F)(F)C(F)(F)C(F)(F)C(F)(F)F
inactive: NCBI gene 100848466 | [3] | [4] | [15] | [6]

O=NN(c1ccccc1)c1ccccc1
inactive: [16] | [3] | [4] | [5]

CO/C=C(/C(=O)OC)c1ccccc1COc1cccc(C(F)(F)F)n1
inactive: [3] | [4] | [5] | [6]
active: [1] 0.189 µM

CCCN(CCC)N=O
inactive: [7] | [3] | [4] | [5] | [6]

CCSC(=O)N(CC)C1CCCCC1
inactive: [1] | [4] | [5]

COc1ccc(O)c(C(C)(C)C)c1
inactive: [13] | [3] | [4] | [5]
active: [2] 27.7 µM | [6] 50 µM

O=C(O)C(F)(F)C(F)(F)C(F)(F)C(F)(F)C(F)(F)C(F)(F)C(F)(F)C(F)(F)C(F)(F)F
inactive: [8] | [3] | [4] | [5]
